Insulin prom inh: TRM-6 insulin promoter activity inhibition; TRM-6 cells (human fetal islet line), insulin promoter-eGFP reporter, imaging; reporter expression induced with tamoxifen; inhibition, % at 2 µM; 130,000 tested, 0.9% active; AID 1273;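 active means inhibition above the mean plus 3 SD, with well images judged a real hit on visual review, cut at about 60% in these data, passing the limit was not always enough; inconclusive means inhibition over the cutoff but images rejected on review; inactive means inhibition not above the cutoff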
WT yeast gro inh: growth inhibition of WT yeast, mitochondrial fusion screen | mitochondrial fusion phenotypic screen, WT strain | inhibition, % at 10 µM | 190,000 tested, 2.1% active | AID 1362; in the data active means inhibition above about 58%; tested in S. cerevisiae
Autophagy HCS: modulators of autophagy; MEF GFP-LC3 puncta imaging; test concentration mostly 10 µM; calls only at 10 µM (by protocol); 190,000 tested, 0.98% active; AID 463193;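 active means percentage of spot-positive cells more than 3 SD above its plate mean, without a fluorescence outlier flag or 80% toxicity; inconclusive means no clear call, values can overlap the other calls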
L major viab: Leishmania major promastigote growth inhibition | inhibition, % at 10 µM | 200,000 tested, 9% active | AID 1063 | Leishmania major promastigotes, resazurin fluorescence viability; in the data active means inhibition above about 50%;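 further: promastigotes grown with compound for 44 hours at 28 °C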
Ins promoter up: MIN6 insulin promoter up-regulation. MIN6 insulin promoter-GFP reporter, high-content imaging; hits give high values. z-score at 5 µM. 190,000 tested, 0.3% active;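 active means z-score above 3 at 5 µM with at least 500 cells counted in the well; inconclusive means wells under 500 cells, flagged as cytotoxic or low count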
Each line names hits and unclear results; the compound was inactive in the other large screens. A selection: hits, their analogues and other compounds. The true share with any hit is near 11%.

COc1ccc(CNC(=O)c2cc(C)nn2-c2ccccc2)cc1	none (no result: Insulin prom inh, WT yeast gro inh, Autophagy HCS, L major viab)
CCOC(=O)c1oc2ccc(S(=O)(=O)n3nc(-c4ccccc4)cc3N)cc2c1C	L major viab 97.1 (no result: Insulin prom inh)
NC(=O)CC[C@H](NC(=O)c1ccc(F)cc1)C(=O)OCC(=O)Nc1ccc(N2CCOCC2)cc1	none
CC(C)CCNC(=S)Nc1ccccc1F	L major viab 52
COc1ccc(S(=O)(=O)N2CCN(Cc3cccc(Cl)c3)CC2)cc1	none
CN=c1scc(-c2ccccc2Br)n1/N=C/c1ccc[nH]1	WT yeast gro inh 72.6 (no result: Insulin prom inh)
OC1(c2cccc(C(F)(F)F)c2)CCN(c2ncnc3c2[nH]c2ccc(F)cc23)CC1	L major viab 88
O=c1[nH]c(CN2CCCCC2)nc2ccccc12	none
CCN1CCCC1CNC(=O)c1cc2c(C)nc3ccccc3c2o1 (configuration not stated)	L major viab 100
Cc1ccc(CNC(=O)CCC(=O)c2cccs2)cc1	none (no result: Insulin prom inh)
CCCSc1nnc(-c2cccc(S(=O)(=O)N(C)C)c2)n1-c1cc(OC)ccc1OC	L major viab 53
CCOC(=O)/C(=C\C=C1/Sc2cc(OCC)c(OCC)cc2N1CC)C(C)=O	Autophagy HCS active (no result: Ins promoter up)
C/C(=N/NC(=O)CNC(=O)c1cccnc1)c1ccco1	none (no result: Insulin prom inh, WT yeast gro inh, Autophagy HCS, L major viab)
COc1ccc(Cn2cnc([N+](=O)[O-])c2)cc1[N+](=O)[O-]	none (no result: Insulin prom inh, WT yeast gro inh, Autophagy HCS, L major viab)
CC1=NN(c2ccccc2)C(=O)C1N=Nc1ccc(C)cc1 (configuration not stated)	none
Cc1cccc(NC(=O)c2oc(=O)c3ccccc3c2-c2ccccc2)c1C	L major viab 79.6
COc1ccc2c(c1)C1CC(C)(NC(=O)C1S(=O)(=O)c1ccc(F)cc1)O2 (configuration not stated)	none (no result: Insulin prom inh)
Cc1onc(-c2c(F)cccc2Cl)c1C(=O)Nc1nc2c(s1)CCCC2	L major viab 58
Cc1ccccc1Nc1nc(N)nc(CSc2n[nH]c(N)n2)n1	none (no result: Insulin prom inh, WT yeast gro inh, Autophagy HCS, L major viab)
CCN(CC)CC(=O)Nc1ccc2c(c1)Nc1ccccc1CC2	L major viab 52 (no result: Insulin prom inh)
CCOC(=O)c1c(C)n(C)c2ccc(OCC(O)CN3CCCCCC3)cc12 (configuration not stated)	L major viab 97.7 (no result: Insulin prom inh)
NC(=O)c1nnsc1Sc1c(C(N)=O)nnn1-c1cccc(N)c1	none (no result: Insulin prom inh)
Cc1ccc(NS(=O)(=O)c2cccc(C(=O)N/N=C/c3c(C)nn(-c4ccccc4)c3N3CCCC3)c2)c(C)c1	L major viab 64
O=C(c1cc(-c2ccc(Cl)cc2)n(-c2cc(Cl)ccc2Cl)n1)N1CCOCC1	none
Cc1cc(C(=O)C(C)Sc2cccc[n+]2[O-])c(C)n1-c1ccc(Cl)cc1 (configuration not stated)	L major viab 96.6 (no result: Insulin prom inh)
COc1ccc(C(=O)Nc2ccc(S(=O)(=O)N3CCCCC3)cc2)cc1OC	L major viab 67
Cc1ccc(NC(=S)N2CCN(C3CCCCC3)CC2)cc1	L major viab 84 (no result: Insulin prom inh)
COc1ccc2c(Cl)c(C(=O)NCCCn3ccnc3)sc2c1	L major viab 100
COc1ccc(NC(=S)NC(NC(=O)c2cccc(Cl)c2)C(Cl)(Cl)Cl)c([N+](=O)[O-])c1 (configuration not stated)	Autophagy HCS active, L major viab 94 (no result: Ins promoter up)
CCOC(=O)C(=CN=C(N)Nc1nc2ccccc2o1)C(=O)OCC	L major viab 56
Cc1ccccc1COC(=O)c1nn(-c2ccccc2)nc1N	WT yeast gro inh 62
COc1ccc(-c2cc(C(=O)O)c3sc(N4CCCCC4)nc3n2)cc1OC	L major viab 51.8
CCOc1ccc(CCNC(=O)COC(=O)c2ccc(OC)c(OC)c2OC)cc1OCC	L major viab 66 (no result: Insulin prom inh)
COc1c(S(=O)(=O)N2CCN(c3ccc(F)cc3)CC2)ccc(Cl)c1Cl	Insulin prom inh 74.3
CCN(CC)CCN1C(=O)C(O)=C(C(=O)c2ccc(C)o2)C1c1ccccn1 (configuration not stated)	Autophagy HCS active (no result: WT yeast gro inh, Ins promoter up)
COc1cc(NC(=O)C23CC4CC(C2)CC(n2cnc([N+](=O)[O-])n2)(C4)C3)cc(OC)c1	L major viab 76
CCCc1cc(NC(=O)CCl)n(-c2ccccc2)n1	L major viab 51 (no result: Insulin prom inh, Ins promoter up)
O=C(CN1CCOCC1)Nc1nc(-c2ccc3c(c2)CCN3S(=O)(=O)c2ccccc2)cs1	L major viab 67.5
CC(NC(=O)C(C(=O)c1cccc([N+](=O)[O-])c1)n1cc(Cl)ccc1=O)c1ccccc1 (configuration not stated)	none
